# Most compounds without a hit are left out; they make up all but 21% or so of the library.
# Pf growth 48h: inhibits P. falciparum growth in the first generation, 48 h. P. falciparum luciferase growth in erythrocytes, 48 h. Potency, µM (series often up to 28.7 µM), without a hit: at the highest dose activity change, negative = inhibition, usual class: inhibitors. 310,000 compounds, 5.9% hits. AID 504832; further: potency means the concentration at half of the fitted maximal effect; on the % scale 0 is the no-effect control and ±100 the full control effect
#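 Parasite viability was followed by luminescence of a genomically integrated firefly luciferase. Cultures held 0.1% parasitemia at 2% hematocrit (final), incubated under 5% CO2 at 37 C.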
# NS1 inh: influenza NS1 inhibition. Potency, µM (highest dose often 46.1 µM), for inactives: at the top dose activity, positive = more growth. 270,000 compounds, 0.4% hits. AID 2326; calls by dose curve; further: potency means the concentration at half of the fitted maximal effect; actives are rising curves; nearly all actives have a fitted effect of over 50% in size
#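 A cell-based growth assay was used: compounds that relieve NS1-induced slow growth of budding yeast raise OD600. Assay medium was yeast nitrogen base with ammonium sulphate and -URA supplement, pH 6.0, with 2% galactose.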
# Cycloheximide cs: counter-screen hit for Shiga toxin inhibitors, cycloheximide; cell reporter, cycloheximide protein synthesis inhibition counterscreen; max response, %; 300,000 compounds, 12% hits; AID 2314; in the data active means max response mostly above about 13%, no sharp cut-off; inactive means mostly below about 14%; further: read at 38.3 µM for the half of the compounds with a filed dose; 0% is about no effect
# FBPA Giardia inh: inhibitors of Giardia lamblia fructose-1,6-bisphosphate aldolase. 290,000 compounds, 0.71% hits. purified Giardia FBPA. A8B2U2. Potency, µM (highest dose often 59.6 µM), inactives show at the highest dose activity, negative = inhibition, most hits filed as inhibitors; further: potency means the concentration at half of the fitted maximal effect; on the % scale 0 is the no-effect control and ±100 the full control effect; nearly all actives have a fitted effect of over 55% in size
# Target sequence (A8B2U2 whole entry, looked up): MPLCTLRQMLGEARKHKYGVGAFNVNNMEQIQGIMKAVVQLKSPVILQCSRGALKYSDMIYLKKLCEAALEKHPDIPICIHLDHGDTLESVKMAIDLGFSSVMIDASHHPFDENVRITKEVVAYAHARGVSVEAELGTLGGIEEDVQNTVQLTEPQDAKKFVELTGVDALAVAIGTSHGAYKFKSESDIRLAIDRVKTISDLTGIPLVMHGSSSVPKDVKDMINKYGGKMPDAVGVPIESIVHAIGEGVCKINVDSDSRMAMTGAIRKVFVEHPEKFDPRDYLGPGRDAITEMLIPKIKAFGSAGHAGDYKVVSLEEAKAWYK
#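 Giardia FBPA (40 nM reagent) was preincubated 10 min at RT with compound (up to 57.5 uM final), then substrate plus GAPDH/TPI/NAD/arsenate coupling system with diaphorase/resazurin was added; resorufin fluorescence (525/598 nm) was read after 20 min.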
# Pf growth 96h: inhibits malaria parasite growth, 96 h; 320,000 compounds, 6.9% hits; P. falciparum luciferase reporter growth, 96 h; AID 504834; Potency, µM (series often up to 28.7 µM), inactives show at the highest dose activity change, negative = inhibition, hits mostly inhibitors; further: potency means the concentration at half of the fitted maximal effect; on the % scale 0 is the no-effect control and ±100 the full control effect
#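 96 h incubation, 37 C, 5% CO2, of luciferase-reporter P. falciparum-infected RBCs (2% hematocrit, 0.05% parasitemia final) with test compounds; endpoint luminescence.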
# Shiga toxin inh: Shiga toxin inhibition; Vero cells, Shiga toxin protein synthesis inhibition reporter; inhibition, % at 38.7 µM; 290,000 compounds, 9.2% hits; AID 2315; in the data active means inhibition mostly above about 28%, no sharp cut-off; inactive means mostly below about 43%; further: 0% is about no effect
# Starred values were filed as active, the others as inactive; i = inactive; ? = inconclusive; nt = not tested or not shown. Unless noted, the call rests on the fitted dose curve; in most records, active means well fitted curve in the direction sought with a large enough effect; inconclusive means small, poorly fitted or top-dose-only effect, or another doubt; inactive means no such curve, though single readings can be large; an effect the other way counts as inactive or inconclusive.
SMILES,Pf growth 48h,NS1 inh,Cycloheximide cs,FBPA Giardia inh,Pf growth 96h,Shiga toxin inh
COc1ccccc1/C=N\NC(=O)c1c(C)nc2ccc(Cl)cn12,32.2%,3.5%,-3.0,-18.4%,24.1%,1.7
COc1ccc(C2c3ccc4ccccc4c3Oc3ncn(CCCN(C)C)c(=N)c32)cc1 (configuration not stated),1.65µM*,5.7%,-7.5,-0.2%,1.65µM*,-10.7
COc1cc(O)c(C(CCN2CCCC(C)C2)c2ccc(N(C)C)cc2)c(OC)c1 (configuration not stated),0.738µM*,-10.2%,-1.6,-13.7%,0.465µM*,10.6
c1ncc(-c2ccc3c(c2)OCO3)c(NCCc2cnc[nH]2)n1,nt,nt,nt,-16.5%,nt,nt
COc1ccc(C(=O)Nc2ccc3c(c2)CCCN3C(=O)c2cccs2)c(OC)c1,?,-48.4%,12.2,nt,14.7µM*,-1.2
Nc1c(C(=O)CSc2nnnn2-c2ccc(O)cc2)c(=O)[nH]c(=O)n1C1CC1,37.4%,nt,nt,nt,?,nt
COc1ccc(C(=O)Nc2ccccc2C(=O)NCCN2CCOCC2)cc1,-0.2%,-0.9%,13.3,-9.8%,nt,35.8
Cc1cc(Br)ccc1NC(=O)c1ccco1,?,-22.4%,13.1,8.9%,?,nt
O=C(Nc1ccc(NC(=O)c2ccccc2O)cc1)Nc1ccc(F)cc1F,-29.4%,3.6%,-2.3,-2.2%,?,5.9
CCC(C)(C)NC(=O)C(c1ccncc1)N(C(=O)c1sc(C)nc1C)c1ccc(C)cc1 (configuration not stated),9.28µM*,0.3%,5.2,2.0%,19.6%,14.9
O=C(NCc1ccccc1)/C(=C\c1ccccc1)NC(=O)c1ccco1,8.4%,13.6%,1.1,1.6%,25.7%,-5.9
CCOc1ccc(C(C(=O)NC2CCCC2)N(CCCO)C(=O)c2ccc(-c3ccccc3)[nH]2)cc1 (configuration not stated),?,nt,12.5,-9.2%,10.8%,59.8*
CC(Sc1nc2cc(Cl)ccc2s1)C(=O)Nc1cccc(S(=O)(=O)N2CCOCC2)c1 (configuration not stated),-21.8%,?,-2.8,-6.4%,13.1µM*,17.0
CSCC[C@H](N)C(=O)N1CCC(C(=O)N[C@H](C)C(=O)NC(C)c2ccccc2)CC1 (some centres not stated),?,-12.1%,-4.3,0.0%,37.7%,4.0
Cc1ccccc1NC(=O)c1cc2ccccn2n1,204.2%,-4.3%,52.2*,-0.5%,278.4%,67.0*
CCc1ncc(CN2CCCC(C(=O)Nc3cccc(-c4ccc(F)cc4)c3)C2)cn1 (configuration not stated),?,-4.7%,-0.5,nt,?,-31.9
COc1ccc(OC)c(NC(=O)NCCc2cccc(Cl)c2)c1,?,1.6%,4.3,-0.1%,35.1%,6.6
COC(=O)[C@@]1(Cc2ccc(OC)cc2)[C@@H]2C(=CC(=O)[C@H]2CC(=O)C(=O)N(C)C)CN1C(=O)c1ccccc1,14.7µM*,-18.7%,-4.9,-7.4%,9.28µM*,-18.5
COc1ccc(-c2ccc(SCC(=O)c3cccs3)nn2)cc1,33.8%,-5.7%,34.3*,-28.9%,41.4%,60.7*
c1ccc2cc(-c3csnn3)ccc2c1,34.9%,-7.6%,32.0*,4.2%,89.7%,107.8*
NCC12CC3CC(C1)CC(c1ccc(Cl)cc1)(C3)C2,?,nt,-9.3,-0.6%,17.6%,-23.6
COC(=O)c1c(C)[nH]c(C(C)=O)c1C,22.6%,-4.2%,-4.9,0.2%,28.5%,-12.0
CC(=NC(C)C)C1=C(O)CCC1=O,45.1%,?,1.6,-0.7%,77.7%,2.3
Cc1cccc(NC(=O)c2ccc(S(=O)(=O)N(C)C)cc2)n1,51.1%,-2.8%,36.7*,-2.7%,nt,78.0*
CNc1ncnc2ccc(-c3ccc4c(c3)OCO4)cc12,nt,nt,nt,-6.8%,nt,nt
SMILES,Pf growth 48h,NS1 inh,Cycloheximide cs,FBPA Giardia inh,Pf growth 96h,Shiga toxin inh
Cc1ccccc1CNC(=O)C(=O)NCCC1CCCCN1S(=O)(=O)c1cccs1 (configuration not stated),?,nt,nt,nt,11.7µM*,nt
COCCNc1nc(-c2cc(-c3ccc(Cl)cc3)on2)cc(C(C)C)n1,-6.0%,-0.3%,-2.8,1.8%,-7.0%,-5.9
N/C(Cc1cccc2ccccc12)=N\OC(=O)c1ccccc1F,?,-17.5%,22.7*,nt,?,23.2
CC(C)Cn1c(N)c(C(=O)COC(=O)c2ccc([N+](=O)[O-])o2)c(=O)n(C)c1=O,-23.5%,nt,10.3,-29.1%,-25.3%,-4.5
Brc1ccccc1OCCCCCN1CCOCC1,40.5%,nt,29.5*,?,0.9%,134.6*
COc1cc2ccccc2cc1C(=O)Nc1ccc(CN2CCOCC2)cc1,23.8%,-2.7%,20.2*,-1.9%,241.8%,35.4
O=C(O)[C@H]1CC=CC[C@@H]1C(=O)Nc1cccc(O)c1,nt,16.7%,nt,nt,nt,nt
CNC(=O)c1ccc(NC(=O)C2CCN(c3ncnc4sc(C)c(C)c34)CC2)cc1,?,-23.3%,-1.4,-0.9%,?,-2.2
CCCc1cc2c(=O)c(-c3ccc4c(c3)OCCO4)coc2cc1OC(=O)c1ccco1,73.0%,-4.9%,30.3*,0.4%,74.0%,97.7*
Cc1ccc2c(c1)c1c(n2CCc2ccc(C)nc2)CCN(C)C1,14.7µM*,nt,nt,nt,2.08µM*,nt
CN(C(=O)c1cccc(NC(=O)Cc2ccccc2)c1)c1ccccc1,13.1%,14.0%,1.3,4.7%,-27.2%,8.5
CCCNC(=O)c1ccc(COc2ccc(C)cc2)o1,?,-38.6%,0.9,5.9%,?,-5.5
CCN1C(=O)/C(=C2/C=Cc3ccccc3N2C)OC1=S,nt,-111.3%,37.4*,4.6%,5.9%,44.1
O=C(Cc1ccc(S(=O)(=O)N2CCOCC2)s1)N1CCN(S(=O)(=O)c2ccc(Cl)cc2)CC1,7.38µM*,nt,nt,nt,4.65µM*,nt
Cc1ccc(NC(=O)CSc2nnc(-c3cc(C)on3)o2)cc1,33.5%,-8.9%,-5.4,-10.9%,15.6%,23.9
CC(C)(CN1CCN(Cc2ccccc2)CC1)NS(=O)(=O)c1ccc(Cl)cc1,?,-2.3%,-0.5,3.0%,-8.4%,8.3
CC(C)Cn1cc(C(=O)NCc2cccs2)c2c3ccccc3n(C)c2c1=O,?,-12.1%,-5.9,-1.5%,8.28µM*,-25.4
COC(=O)c1ccc2c(c1O)C(=O)c1ccccc1C2=O,nt,-41.2%,39.3*,?,4.15µM*,64.1*
COc1ccc(NC(=O)CN2CCN(S(=O)(=O)c3cccs3)CC2)cc1Cl,?,nt,nt,nt,11.7µM*,nt

# Screening results deposited in PubChem by National Center for Advancing Translational Sciences (NCATS).
